# Screening results deposited in PubChem by National Center for Advancing Translational Sciences (NCATS).
# Sampled rows, rich in hits. Any-hit rate of the full collection: about 2.1%.
# TDP43 rescue – rescues yeast growth from TDP-43 toxicity; TDP-43 expressing yeast growth rescue, BacTiter-Glo, 24 h; Potency, µM (highest dose often 46.1 µM), actives largely listed as activators; 410,000 compounds, 1.8% hits; note: nearly all actives have a fitted effect of over 50% in size
#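 Galactose-induced TDP-43 yeast, OD600=0.02, compound pinned; 24 hr, 30 deg C; BacTiter-Glo luminescence for growth. Inhibitors of TDP-43 toxicity read as activators.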
# FUS suppressor – FUS proteinopathy suppression in yeast. 390,000 compounds, 0.24% hits. AID 1347120. S. cerevisiae FUS-expressing, growth rescue, OD600, 24 h. Potency, µM (titrated, usually from 76.6 µM), usual class: activators; note: nearly all actives have a fitted effect of over 55% in size
#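 Read-out: OD at 600 nm after 24hr at 30C, reporting rescue of FUS-induced yeast toxicity. Cells at OD 0.005 in galactose (2%) minimal medium; compounds tested in a dilution series; CP55940 titration from 92uM final as control.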
# Abeta rescue – A-beta toxicity reversal in yeast; 410,000 compounds, 0.063% hits; yeast expressing A-beta42, growth rescue, OD600, 48 h; response scale: 0% DMSO, 100% iron-clioquinol control; Potency, µM (top dose mostly 46.1 µM), most hits filed as activators; note: nearly all actives have a fitted effect of over 55% in size
#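 Growth rescue measured by 600 nm absorbance after 48 h yeast culture at 30 C with compound. Values normalized between DMSO and an equimolar ferric chloride plus clioquinol control.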
# aSyn yeast inh – inhibitors of alpha-synuclein toxicity in yeast. Yeast expressing alpha-synuclein, growth rescue, BacTiter-Glo, 24 h. Potency, µM (titrated, usually from 46.1 µM), usual class: activators. 370,000 compounds, 0.14% hits; note: nearly all actives have a fitted effect of over 65% in size
#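 Readout is rescue of growth in alpha-synuclein-expressing yeast, so inhibitors of toxicity appear as activators. Growth after 24 hr at 30 deg C in galactose medium is quantified by luminescence.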
# Numbers stand for hits; – = inactive; ? = inconclusive; · = no result shown; [ ] = another dose, or the depositor's remark. Calls come from the whole dose curve; as a rule, active = well fitted curve in the direction sought with a large enough effect; inconclusive = small, poorly fitted or top-dose-only effect, or another doubt; inactive = no such curve, though single readings can be large; an effect the other way counts as inactive or inconclusive.
SMILES,TDP43 rescue,FUS suppressor,Abeta rescue,aSyn yeast inh
Cc1csc(N/N=C/c2c(F)cccc2Cl)n1,28.2µM,–,–,–
O=C(NCc1ccc(F)cc1)c1ccc(CSc2nc3ccncc3n2Cc2ccc(F)cc2)cc1,–,–,–,·
Cc1nc2oc3ccccc3c(=O)c2cc1C(=O)O,–,–,–,–
C[C@H](CO)N1C[C@H](C)[C@@H](CN(C)C(=O)Nc2ccc3c(c2)OCO3)Oc2ccc(NC(=O)Cc3ccccc3)cc2C1=O,–,–,–,–
CCCCn1nnnc1C(c1ccccc1)N1CCN(c2ccc(C)cc2)CC1 (centres undefined),35µM,–,–,–
CN(C(=O)c1cc(-c2ccccc2O)on1)c1ccccc1,–,–,–,·
CC(NC(=O)c1ccco1)c1cccc2ccccc12 (centres undefined),20µM,–,–,–
Cc1ccc(CSCC(=O)N2CCN(c3cc(Cl)ccc3C)CC2)cc1,17.8µM,–,–,·
O=C(/C=C/c1ccccc1)NC(=S)Nc1ccccc1,–,–,?,–
Cc1ccc(CS(=O)(=O)c2cn(CC(=O)N(C)c3ccccc3)c3ccccc23)cc1,–,32µM,–,·
Cc1ccc(NC(=O)CN2C(=O)S/C(=C/c3ccncc3)C2=O)cc1,–,–,–,–
Cc1cc(Nc2cccc(Cl)c2)nc2ccc(NC(=O)c3cccnc3)cc12,–,–,–,·
Cc1cccc(Cn2cc(C(=O)Nc3cc(F)ccc3F)ccc2=O)c1,22µM,?,?,?
COc1ccc2[nH]cc(CCNS(=O)(=O)Cc3ccccc3)c2c1,–,–,–,–
COc1ccc(OCCn2c(C(C)Oc3ccccc3)nc3ccccc32)cc1 (centres undefined),20µM,–,?,·
O=[N+]([O-])c1cc(S(=O)(=O)N2CCCCC2)ccc1NCCCN1CCOCC1,–,–,–,–
O=C(N/N=C/c1ccc([N+](=O)[O-])cc1)c1cccs1,–,–,–,–
O=C(CSc1nc2ccsc2c(=O)n1Cc1ccccc1F)NCc1ccccc1Cl,–,–,–,·
Cc1cccc(NC(=O)COC(=O)CN2C(=O)c3ccccc3C2=O)c1C,–,–,–,–
O=c1cc(N2CCN(c3ccnc4cc(Cl)ccc34)CC2)[nH]c(=O)n1C1CCCCC1,·,–,·,·
COc1ccc2c(c1)CC/C(=C\c1ccc(C)o1)C2=O,18µM,–,–,–
COc1ccc2oc(C)c(C(=O)c3ccc([N+](=O)[O-])cc3)c2c1,22µM,·,–,–
CC(=O)Oc1ccc(Oc2ccc(-c3noc(C)n3)cc2)cc1,11µM,–,–,–
Cc1ncoc1C(=O)N1CCCC(C(=O)c2ccc(Oc3ccccc3)cc2)C1 (centres undefined),–,–,–,–
Cc1cccc(-n2c(SCc3cc(=O)n4ccsc4n3)nc3ccccc32)c1,22µM,–,–,–
SMILES,TDP43 rescue,FUS suppressor,Abeta rescue,aSyn yeast inh
CCN(CC(=O)Nc1ccc(OC)cc1)C(=O)c1ccc2c(c1)NC(=O)CS2,–,–,–,–
CSc1nc2ncc3c(n2n1)CC1c2ccccc2CCN1C3=O (centres undefined),15.8µM,–,–,·
COc1ccc(C)cc1NC(=O)C1CC1c1ccccc1 (centres undefined),16µM,–,–,–
CCCCN(C)c1nc(-c2ccco2)c2c(c1C#N)CC(C)(C)OC2,20µM,–,–,–
c1ccc2c(c1)OCC(c1csc3ncnc(N4CCCCC4)c13)O2 (centres undefined),–,–,–,–
CCc1ccc(N=c2c([N+](=O)[O-])nn(-c3ccccc3)n2O)cc1,12.6µM,–,?,–
COc1ccc(NC(=O)c2ccco2)cc1NC(=O)c1ccc(C)c(C)c1,16µM,–,–,·
CCN(c1ccccc1)C(CNS(=O)(=O)c1ccccc1)c1ccccc1 (centres undefined),18µM,–,–,·
COc1ccc2nc(C)cc(Sc3nc4ccccc4s3)c2c1,25µM,–,–,–
Cc1nnc(NC(=O)CSCc2cc(=O)c3cc(Cl)ccc3[nH]2)s1,–,–,–,·
COc1cc(O)ccc1C(=O)CCc1ccc(O)cc1,–,–,–,–
Cc1cccc(NC(=S)NNC(=O)c2ccco2)c1,–,–,–,–
CCC(=O)N1N=C(c2cccs2)CC1c1ccc(OC)cc1 (centres undefined),?,–,–,–
O=C(NC(=S)NCCc1ccccc1)c1ccccc1F,11.2µM,–,–,–
O=c1onc(-c2ccccc2)n1Cc1ccc([N+](=O)[O-])cc1,8.9µM,–,–,–
Cc1cc(Nc2cccc(Cl)c2)nc2ccc(NC(=O)c3cccc(N(C)C)c3)cc12,15.8µM,?,–,·
CCN(CC)c1cc2c(cc1F)c(=O)c(S(=O)(=O)c1cc(C)ccc1C)cn2Cc1ccccc1,–,–,–,·
Cc1nnc(SCc2ccc(Cl)cc2)c2cc3occc3n12,–[9.22 µM],?,–,·
COc1ccc(/C=C/C(=O)N2CCN(S(=O)(=O)c3ccccc3Br)CC2)cc1OC,22.4µM,?,–,?
